Experimental data published in PubChem BioAssay (Tox21).
Inconclusive results are not listed. Calls of active or inactive are those of the source. Unless noted, calls come from the whole dose curve; as a rule, active = well fitted curve in the direction sought with a large enough effect in the repeat runs; inconclusive = weak or mixed curves; inactive = no such curve, though single readings can be large; an effect the other way counts as inactive or inconclusive.

Legend:
[1] = qHTS assay to identify small molecule agonists of the peroxisome proliferator-activated receptor delta (PPARd) signaling pathway - cell viability counter screen (AID 743211); note: nearly all actives have a fitted effect of over 55% in size
Summary of the method: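 Viability was measured as CellTiter-Glo luminescence (30 min, room temperature) in the same wells as the beta-lactamase readout. GeneBLAzer PPARd UAS-bla HEK293H cells received compound after 5 h plating and were incubated 17 h at 37 C.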

[2] = qHTS assay to identify small molecule antagonists of the peroxisome proliferator-activated receptor delta (PPARd) signaling pathway - cell viability counter screen (AID 743213); note: nearly all actives have a fitted effect of over 50% in size
Summary of the method: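 Cytotoxicity counter screen: CellTiter-Glo luminescence read 30 min after addition, in the same wells as the reporter assay. There, PPARd UAS-bla HEK293H cells (3000/well) were treated 17 h at 37 C with compound and 300 nM L165041.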

[3] = qHTS assay to identify small molecule agonists of the farnesoid-X-receptor (FXR) signaling pathway - cell viability counter screen (AID 743218); note: nearly all actives have a fitted effect of over 45% in size
Summary of the method: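 Viability counter screen in the same wells: CellTiter-Glo luminescence, 30 min room-temperature incubation, measured after the beta-lactamase read. Cells were GeneBLAzer FXR-UAS-bla HEK 293T, compound-treated 16 h at 37C.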

[4] = qHTS assay to identify small molecule antagonists of the farnesoid-X-receptor (FXR) signaling pathway - cell viability counter screen (AID 743221; active = well fitted cell-killing curve with a large enough effect in the repeat runs, not every such curve was filed as active; note: nearly all actives have a fitted effect of over 50% in size)
Summary of the method: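 Cytotoxicity counter screen run in the FXR-bla reporter wells: HEK 293T cells exposed to compound with 50 uM (final) chenodeoxycholic acid for 16 h, 37 C, then viability measured by CellTiter-Glo luminescence after 30 min, room temperature.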

[5] = molecular target: Vitamin D3 receptor (Homo sapiens) (UniProt P11473); experiment: qHTS assay to identify small molecule agonists of the vitamin D receptor (VDR) signaling pathway (AID 743222; calls by dose curve)
Summary of the method: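 Agonist mode, beta-lactamase reporter: fluorescence from LiveBLAzer B/G FRET substrate (2 h, room temperature) read after 16 h compound treatment at 37 C of VDR-bla cells, which were pre-incubated 4 h after seeding.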

[6] = molecular target: Vitamin D3 receptor (Homo sapiens) (UniProt P11473); experiment: qHTS assay to identify small molecule antagonists of the vitamin D receptor (VDR) signaling pathway (AID 743223; active = well fitted inhibition curve with a large enough effect in the signal ratio in the repeat runs, not every such curve was filed as active; the % refers to the signal ratio)
Summary of the method: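 Antagonist mode: compound added to VDR-bla cells alongside agonist 1alpha,25-dihydroxyvitamin D3 (3 nM final), incubation 16 h at 37C. Read-out is LiveBLAzer FRET fluorescence, 2 h at room temperature.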

[7] = molecular target: Peroxisome proliferator-activated receptor delta (Homo sapiens) (UniProt Q03181); experiment: qHTS assay to identify small molecule agonists of the peroxisome proliferator-activated receptor delta (PPARd) signaling pathway (AID 743212; calls by dose curve)
Summary of the method: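 Read-out: beta-lactamase FRET fluorescence after 2 h room-temperature incubation with LiveBLAzer B/G substrate. Cells were HEK293H carrying a UAS-bla reporter for PPARd, treated at 37 C with DMSO-dissolved compounds.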

[8] = molecular target: Peroxisome proliferator-activated receptor delta (Homo sapiens) (UniProt Q03181); experiment: qHTS assay to identify small molecule antagonists of the peroxisome proliferator-activated receptor delta (PPARd) signaling pathway (AID 743215; active = well fitted inhibition curve with a large enough effect in the signal ratio in the repeat runs, not every such curve was filed as active; the % refers to the signal ratio;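 note: cells stimulated with agonist L165041 at 300 nM final during compound exposure; series mostly up to about 62 µM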)
Summary of the method: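 Agonist L165041 (300 nM final) added with compound to PPARd-bla HEK293H UAS-bla reporter cells; 17 h incubation at 37 C. Read-out: LiveBLAzer FRET substrate, 2 h at room temperature, fluorescence intensity.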

[9] = molecular target: Bile acid receptor (Homo sapiens) (UniProt Q96RI1); experiment: qHTS assay to identify small molecule antagonists of the farnesoid-X-receptor (FXR) signaling pathway (AID 743217; active = well fitted inhibition curve with a large enough effect in the signal ratio in the repeat runs, not every such curve was filed as active; the % refers to the signal ratio)
Summary of the method: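 Antagonist mode: chenodeoxycholic acid at 50 uM final stimulates a UAS-driven beta-lactamase reporter in HEK 293T FXR-bla cells during 16 h, 37C compound exposure. Read-out is FRET substrate fluorescence after 2 h at room temperature.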

[10] = molecular target: Bile acid receptor (Homo sapiens) (UniProt Q96RI1); experiment: qHTS assay to identify small molecule agonists of the farnesoid-X-receptor (FXR) signaling pathway (AID 743220; active = well fitted activation curve with a large enough effect in the signal ratio in the repeat runs, not every such curve was filed as active; the % refers to the signal ratio)
Summary of the method: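 FXR-UAS-bla HEK 293T cells carrying a UAS-driven beta-lactamase reporter were plated for 5 h at 37C/5% CO2, then exposed to DMSO-dissolved Tox21 10K compounds for 16 h at 37C. A LiveBLAzer B/G FRET substrate was loaded for 2 h at room temperature before fluorescence reading.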
% is set by controls: 0 for no effect and ±100 for the full control effect.

Bile acid receptor (Homo sapiens), sequence (Q96RI1 whole entry, looked up): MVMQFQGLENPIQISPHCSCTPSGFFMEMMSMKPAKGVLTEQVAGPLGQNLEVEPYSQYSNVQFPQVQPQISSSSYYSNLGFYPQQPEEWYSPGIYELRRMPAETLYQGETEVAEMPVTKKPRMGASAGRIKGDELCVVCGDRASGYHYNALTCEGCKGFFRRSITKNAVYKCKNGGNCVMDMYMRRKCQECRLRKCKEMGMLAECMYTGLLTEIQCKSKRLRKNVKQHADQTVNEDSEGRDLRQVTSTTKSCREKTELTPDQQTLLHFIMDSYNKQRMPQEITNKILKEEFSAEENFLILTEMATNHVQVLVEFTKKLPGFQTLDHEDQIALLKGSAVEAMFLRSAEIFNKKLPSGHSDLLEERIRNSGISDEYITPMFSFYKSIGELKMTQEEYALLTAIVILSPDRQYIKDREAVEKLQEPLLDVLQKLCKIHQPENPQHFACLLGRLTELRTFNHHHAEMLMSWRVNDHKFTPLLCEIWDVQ
Peroxisome proliferator-activated receptor delta (Homo sapiens), sequence (Q03181 whole entry, looked up): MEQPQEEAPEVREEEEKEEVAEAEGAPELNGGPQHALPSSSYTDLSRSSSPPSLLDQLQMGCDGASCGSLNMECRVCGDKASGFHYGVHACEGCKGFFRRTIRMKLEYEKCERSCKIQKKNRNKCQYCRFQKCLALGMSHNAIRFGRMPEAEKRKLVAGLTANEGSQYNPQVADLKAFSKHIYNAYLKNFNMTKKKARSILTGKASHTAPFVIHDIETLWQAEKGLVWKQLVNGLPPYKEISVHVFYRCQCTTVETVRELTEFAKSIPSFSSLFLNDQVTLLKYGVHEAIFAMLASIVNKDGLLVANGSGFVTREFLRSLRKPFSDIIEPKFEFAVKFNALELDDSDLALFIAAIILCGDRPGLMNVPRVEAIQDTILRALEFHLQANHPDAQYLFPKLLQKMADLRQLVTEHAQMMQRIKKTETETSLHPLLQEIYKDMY
Vitamin D3 receptor (Homo sapiens), sequence (P11473 whole entry, looked up): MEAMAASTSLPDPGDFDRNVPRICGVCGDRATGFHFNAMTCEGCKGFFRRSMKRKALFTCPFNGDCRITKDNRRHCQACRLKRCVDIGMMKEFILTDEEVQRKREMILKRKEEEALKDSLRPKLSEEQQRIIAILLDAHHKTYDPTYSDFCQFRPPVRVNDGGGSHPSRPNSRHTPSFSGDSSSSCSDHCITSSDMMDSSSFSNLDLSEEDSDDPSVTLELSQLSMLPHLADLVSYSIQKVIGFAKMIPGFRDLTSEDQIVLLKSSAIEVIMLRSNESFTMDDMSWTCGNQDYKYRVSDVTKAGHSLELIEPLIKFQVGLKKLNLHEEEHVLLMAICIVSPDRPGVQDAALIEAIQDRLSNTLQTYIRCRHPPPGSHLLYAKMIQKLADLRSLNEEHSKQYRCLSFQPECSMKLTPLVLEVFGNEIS

FC(F)(F)C(F)(F)C(F)(F)C(F)(F)C(F)(F)C(F)(F)C(F)(F)C(F)(F)C(F)(F)C(F)(F)F
inactive: activity change, negative = cytotoxicity [1] 5.8% [at 5.95 µM] | viability change, negative = cytotoxic [2] -11.7% [at 6.26 µM] | viability change, negative = cytotoxic [3] 1.72% [at 5.95 µM] | activity change, negative = cytotoxicity [4] 9.95% [at 5.95 µM] | activation [5] 0.833% [at 6.01 µM] | activity change, negative = inhibition [6] -8.47% [at 6.95 µM]

CO
inactive: Potency [1] | Potency [2] | outcome [3] | Potency [4] | outcome [5]

CCO[Si](CCCN=C=O)(OCC)OCC
inactive: outcome [7] | Potency [2] | outcome [8] | outcome [3] | Potency [4] | outcome [5] | outcome [6]

COC[C@H](c1ccc(C(F)(F)F)cc1)N1CCN(C2(C)CCN(C(=O)c3c(C)ncnc3C)CC2)C[C@H]1C
inactive: outcome [7] | Potency [2] | outcome [8] | outcome [3] | Potency [4] | outcome [5]

CCOC(=O)Cn1c(=O)sc2cccc(Cl)c21
inactive: outcome [7] | Potency [2] | outcome [8] | outcome [9] | outcome [3] | outcome [10] | Potency [4] | outcome [5] | outcome [6]

Nc1cc(C(Cl)=C(Cl)Cl)c(S(N)(=O)=O)cc1S(N)(=O)=O
inactive: Potency [1] | Potency [2] | outcome [3] | Potency [4]

O=S(=O)(c1cccc2cnccc12)N1CCCNCC1
inactive: outcome [7] | Potency [2] | outcome [10] | Potency [4] | outcome [5]

O=C(CCOCCOCCOCCOCCC(=O)Nc1c(I)cc(I)c(C(=O)O)c1I)Nc1c(I)cc(I)c(C(=O)O)c1I
inactive: Potency [1] | Potency [2] | outcome [3] | Potency [4] | outcome [5] | outcome [6]

OC1OC[C@@H](O)[C@H](O)[C@H]1O (some centres not stated)
inactive: Potency [1] | Potency [2] | outcome [3] | Potency [4]

CC/C=C\CCCCO
inactive: Potency [1] | Potency [2] | outcome [3] | Potency [4] | outcome [5] | outcome [6]

Cc1cc(C)c(NC(=O)CN(CC(=O)O)CC(=O)O)c(C)c1Br
inactive: Potency [1] | Potency [2] | outcome [3] | Potency [4] | outcome [5]

CCCc1ccccc1O
inactive: Potency [1] | Potency [2] | outcome [3] | Potency [4] | outcome [5] | outcome [6]

O=C(O)C(O)[C@H](O)[C@@H](O)[C@H](O)[C@H](O)CO (some centres not stated)
inactive: Potency [1] | outcome [9] | outcome [3] | outcome [10] | Potency [4] | outcome [5]

Cc1nccn1CC1CCc2c(c3ccccc3n2C)C1=O (configuration not stated)
inactive: Potency [1] | Potency [2] | outcome [3] | Potency [4] | outcome [5] | outcome [6]

C/C=C1\C(=O)C[C@H]2[C@@H]3CCC4=CC(=O)CC[C@]4(C)[C@H]3CC[C@]12C
inactive: Potency [1] | Potency [2] | outcome [3] | Potency [4] | outcome [5]

C(=C(c1ccccc1)c1ccccc1)c1ccccc1
inactive: outcome [7] | Potency [2] | outcome [8] | outcome [3] | outcome [10] | Potency [4] | outcome [5] | outcome [6]

C1CCCCCCCCCCC1
inactive: outcome [7] | Potency [2] | outcome [8] | outcome [3] | Potency [4] | outcome [5] | outcome [6]

OC[C@H]1O[C@@H]2O[C@H]3[C@H](O)[C@@H](O)[C@@H](O[C@H]4[C@H](O)[C@@H](O)[C@@H](O[C@H]5[C@H](O)[C@@H](O)[C@@H](O[C@H]6[C@H](O)[C@@H](O)[C@@H](O[C@H]7[C@H](O)[C@@H](O)[C@@H](O[C@H]8[C@H](O)[C@@H](O)[C@@H](O[C@H]9[C@H](O)[C@@H](O)[C@@H](O[C@H]1[C@H](O)[C@H]2O)O[C@@H]9CO)O[C@@H]8CO)O[C@@H]7CO)O[C@@H]6CO)O[C@@H]5CO)O[C@@H]4CO)O[C@@H]3CO
inactive: Potency [1] | Potency [2] | outcome [3] | Potency [4] | outcome [5] | outcome [6]

CCCCc1ccc(N)cc1
inactive: Potency [1] | Potency [2] | outcome [3] | outcome [5] | outcome [6]

c1cc(CN2CCCCC2)cc(OCCCNc2nc3ccccc3s2)c1
inactive: outcome [8] | outcome [3] | Potency [4] | outcome [5]

C1C2OC2C2C1C1CC2C2OC12 (configuration not stated)
inactive: Potency [2] | outcome [3] | Potency [4] | outcome [5]

O=C1C(CCS(=O)c2ccccc2)C(=O)N(c2ccccc2)N1c1ccccc1 (configuration not stated)
inactive: outcome [7] | Potency [2] | outcome [8] | outcome [3] | Potency [4]

CCCCCCCCC=O
inactive: outcome [7] | Potency [2] | Potency [4]

CC(O)CN(CCCN(C)C)CCCN(C)C (configuration not stated)
inactive: Potency [1] | Potency [2] | outcome [3] | Potency [4] | outcome [5] | outcome [6]

COC(=O)[C@H]1[C@H]2C[C@@H]3c4[nH]c5cc(OC)ccc5c4CCN3C[C@H]2C[C@@H](OC(=O)COc2ccc(OC)cc2)[C@@H]1OC
inactive: Potency [1] | Potency [4]

CCCCCC[C@@H](CCC)C(=O)O
inactive: Potency [1] | Potency [2] | outcome [3] | Potency [4] | outcome [5] | outcome [6]

NCCNC(=O)c1ccc(Cl)cn1
inactive: Potency [1] | Potency [2] | outcome [3] | Potency [4] | outcome [5] | outcome [6]

CCN1CCCC1CNC(=O)c1cc(S(N)(=O)=O)ccc1OC (configuration not stated)
inactive: Potency [1] | outcome [3] | Potency [4] | outcome [5] | outcome [6]

COc1cc(C(=O)N2CCOCC2)cc(OC)c1OC
inactive: Potency [1] | Potency [2] | outcome [3] | Potency [4] | outcome [5] | outcome [6]

CCOC(=O)[C@H](CCc1ccccc1)N[C@@H](C)C(=O)N1CCC[C@H]1C(=O)O
inactive: outcome [7] | outcome [8] | outcome [3] | Potency [4] | outcome [5]

CC(C)=CCC/C(C)=C/C(=O)O
inactive: Potency [2] | outcome [3] | Potency [4]

CC(C)c1ccc2oc3nc(N)c(C(=O)O)cc3c(=O)c2c1
inactive: Potency [1] | Potency [2] | outcome [3] | Potency [4] | outcome [6]

CCCCN(CCO)CCO
inactive: Potency [1] | Potency [2] | Potency [4] | outcome [5] | outcome [6]

CCCOc1ccccc1-c1nc2n[nH]nc2c(=O)[nH]1
inactive: Potency [1] | outcome [8] | outcome [10] | Potency [4]

CCN1CCN(c2cc3c(cc2F)c(=O)c(C(=O)O)cn3C2CC2)CC1
inactive: outcome [7] | Potency [2] | outcome [3] | Potency [4] | outcome [5] | outcome [6]

C=C(C)[C@H]1CC=C(C)CC1
inactive: Potency [1] | Potency [2] | outcome [3] | Potency [4]

NC(=O)c1ncn([C@@H]2O[C@H](CO)[C@@H](O)[C@H]2O)c1N
inactive: Potency [1] | Potency [2] | outcome [3] | Potency [4] | outcome [5] | outcome [6]
